Potency and affinity values are given separately.
Columns and labels:
Staphylococcus aureus = details: Concentration 32 ug.mL-1;; ASSAY_TEST Inhibition of Bacterial Growth; detection method Absorption (OD600); MEDIA CAMHB; plate type 384well; NBS; CORNING #3640; time 18 hr
Escherichia coli = details: Concentration 32 ug.mL-1;; ASSAY_TEST Inhibition of Bacterial Growth; detection method Absorption (OD600); MEDIA CAMHB; plate type 384well; NBS; CORNING #3640; time 18 hr

Structure (SMILES)	Inhibition (Staphylococcus aureus) [%]	Inhibition (Escherichia coli) [%]
CCOc1ccc(-c2nc(CSc3nc4ccccc4n4c(C(C)C)nnc34)c(C)o2)cc1	-10.96	-11.72
Cc1cc2nn(CC(=O)N3CCCC3)c(=O)n2c(Nc2ccc(C)c(F)c2)n1	5.2	-7.93
CCc1ccccc1NC(=O)Cn1nc2cc(C)nc(Nc3ccc(F)cc3)n2c1=O	8.34	-2.85
COc1ccc(NC(=O)Cn2nc3c4cc(-c5ccc(Cl)cc5)nn4ccn3c2=O)c(OC)c1	9.6	5.1
